# Measurements taken from PubChem BioAssay (NCATS).
# A number with no mark means an inactive call. Results filed as inconclusive are left out. A call without a number means that no potency is given here. The source made the active and inactive calls. Calls follow the shape of the dose curve; as a rule, active = well fitted curve in the direction sought with a large enough effect; inconclusive = small, poorly fitted or top-dose-only effect, or another doubt; inactive = no such curve, though single readings can be large; an effect the other way counts as inactive or inconclusive.
# Tests used:
# [1] = qHTS to identify inhibitors of the type 1 interferon - major histocompatibility complex class I in skeletal muscle: primary screen against the NCATS LOPAC collection (AID 1347405);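 also: human myoblasts with HiBiT tag on endogenous HLA-B stimulated by IFN-beta; lytic HiBiT luminescence reporting HLA-B protein level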
# Method in brief: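 First, engineered myoblasts carrying HLA-B-HiBiT were seeded in medium lacking dexamethasone with 4 ng/ml IFN-beta. After 1 hr, compounds were pinned in (top 46 uM final, 7 points). After 24 hrs at 37 C, luminescence was measured following 10 min lysis.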
# [2] = qHTS for inhibitors of adenylyl cyclases using a fission yeast platform: a pilot screen against the NCATS LOPAC library (AID 1347410)
# Method in brief: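 Fission yeast qHTS: CHP2027 cells (AC9-GNAS-PDE4D2, fbp1-GFP), 5x10^6 cells/mL working density, EMM + His/Lys/Ura; LOPAC at up to 57 µM final; 18 h dark, 30C; GFP by laser cytometry. DPI positive control, DMSO vehicle.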
# [3] = Validation qHTS assay for inhibitors of Activation Induced Cytidine Deaminase (AID): UDG Counterscreen signal (AID 1347427)
# Method in brief: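 Fluorescence at 560 nm excitation, 665 nm emission reports UDG signal after 250 mM NaOH (2x) addition and 30 min. Enzymes (AID 1 uM, UDG 2 U/mL, at 4/3x) preincubated 10 min with compound, then 4 h with 4x 250 nM DJC20/DJC23 substrate at room temperature.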
# [4] = qHTS to identify inhibitors of the type 1 interferon - major histocompatibility complex class I in skeletal muscle: primary screen against the NCATS Mechanism Interrogation Plate v5.0 (MIPE) Libary (AID 1347411); also: nearly all actives have a fitted effect of over 65% in size; also: potency is read from the fitted curve at half-maximal effect
# Method in brief: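 Seed engineered human myoblasts (HLA-B HiBit) in medium without dexamethasone containing 4 ng/ml IFN-beta; after 1 hr add compound titrations (top 46 uM final). Incubate 24 hrs at 37 C, lyse 10 min with HiBiT reagent, read luminescence.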
# [5] = target: Protein phosphatase 1D (Homo sapiens) (UniProt O15297); experiment: Rhodamine-PBP qHTS Assay for Modulators of WT P53-Induced Phosphatase 1 (WIP1) (AID 1347425)
# Method in brief: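 Steps: enzyme with Rh-PBP sensor and compounds, room-temperature incubation of 1 hr, baseline read, addition of VEPPL-pS-QETFS (10 uM final), kinetic fluorescence reads at 525/598 nm. Activity equals final minus baseline signal.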
# [6] = qHTS to identify inhibitors of the type 1 interferon - major histocompatibility complex class I in skeletal muscle: primary screen against the NCATS Pharmaceutical Collection (AID 1347407);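 also: luminescence of HiBiT knocked into endogenous HLA-B as interferon-induced MHC class I level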
# Method in brief: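 Luminescence from HiBiT-tagged endogenous HLA-B*08:01 served as the read-out of IFN-beta-induced MHC class I in CRISPR-engineered C25cl48 myoblasts. Cells received 4 ng/ml IFN-beta plus compound (high final 46 uM, […]) for 24 h.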
# [7] = target: Protein phosphatase 1D (Homo sapiens) (UniProt O15297); experiment: RapidFire Mass Spectrometry qHTS Assay for Modulators of WT P53-Induced Phosphatase 1 (WIP1) (AID 1347424);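 also: amount of dephosphorylated VEPPL-S-QETFS peptide product formed by WIP1; series mostly up to about 63 µM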
# Method in brief: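 RapidFire mass spectrometry measured dephosphorylated peptide after 5 min room-temperature reaction of 2 uM VEPPL-pS-QETFS with 10 nM WIP1 (50 mM Tris-HCl pH 7.5, 30 mM MgCl2, 0.1 mM EGTA, BSA), following 1 hr compound preincubation; 1 uM isotope-labelled product standard.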
# Protein phosphatase 1D (Homo sapiens), sequence (O15297 whole entry, looked up): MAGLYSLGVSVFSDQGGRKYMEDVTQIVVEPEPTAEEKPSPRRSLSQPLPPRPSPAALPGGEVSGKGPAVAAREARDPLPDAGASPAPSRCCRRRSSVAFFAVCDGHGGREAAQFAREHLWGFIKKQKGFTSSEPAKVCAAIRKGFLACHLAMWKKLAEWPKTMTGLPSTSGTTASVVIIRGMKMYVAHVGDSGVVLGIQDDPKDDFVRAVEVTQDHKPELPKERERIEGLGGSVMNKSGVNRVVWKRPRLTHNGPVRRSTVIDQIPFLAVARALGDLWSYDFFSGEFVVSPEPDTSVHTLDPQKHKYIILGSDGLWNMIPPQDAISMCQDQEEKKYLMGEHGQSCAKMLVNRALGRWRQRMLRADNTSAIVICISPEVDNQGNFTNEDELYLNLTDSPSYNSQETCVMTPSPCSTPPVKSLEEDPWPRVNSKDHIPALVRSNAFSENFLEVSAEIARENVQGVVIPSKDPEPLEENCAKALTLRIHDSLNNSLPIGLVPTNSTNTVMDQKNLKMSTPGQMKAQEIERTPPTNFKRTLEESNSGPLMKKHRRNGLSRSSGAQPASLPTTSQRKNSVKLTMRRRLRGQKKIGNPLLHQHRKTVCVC
smiles,measurement,setting,value
CCCCCCCC/C=C\CCCCCCCC(=O)NCCO,Potency,[1],inactive
same,outcome,[2],inactive
same,Potency,[3],inactive
C[N+]1(C)[C@@H]2CC(OC(=O)[C@H](CO)c3ccccc3)C[C@H]1[C@@H]1O[C@@H]12 (stereo partly drawn),Potency,[4],inactive
same,outcome,[5],inactive
COc1cc(OC)cc(-c2cc3cnc(N)nc3nc2NC(=O)NC(C)(C)C)c1,outcome,[2],inactive
CCCCN(CC)c1nc(C)nc2c1c(C)cn2-c1c(C)cc(C)cc1C,outcome,[2],inactive
COC1=C(OC)C(=O)c2ccccc2C1=O,outcome,[2],inactive
CCCCCCCC/C=C/C(=O)O,Potency,[6],inactive
same,Potency,[7],inactive
same,outcome,[5],inactive
Nc1ccc(C(=O)O)c(O)c1,Potency,[6],inactive
same,Potency,[7],inactive
same,outcome,[5],inactive
CC(=O)c1ccc(OCC(=O)N2CCCCC2)cc1,Potency,[6],inactive
same,Potency,[7],inactive
same,outcome,[5],inactive
Nc1ccc([N+](=O)[O-])cc1O,Potency,[6],inactive
same,Potency,[7],inactive
same,outcome,[5],inactive
CCCCCCCCCCCCCCCC(=O)OC(C)C,Potency,[6],inactive
same,Potency,[7],inactive
same,outcome,[5],inactive
C=C[C@H]1CN2CC[C@@H]1C[C@@H]2[C@@H](O)c1ccnc2ccc(OC)cc12,outcome,[2],inactive
CCCCCCCCCCCCOCCO,Potency,[6],inactive
same,Potency,[7],inactive
same,outcome,[5],inactive
COc1ccc(-c2cc(=O)c3c(O)c(OC)c(OC)cc3o2)cc1O,outcome,[2],inactive
Cc1cc(O)c2ccccc2c1O,Potency,[6],inactive
same,outcome,[5],inactive
O=C(Nc1ccc(C(=O)O)c(O)c1)c1ccccc1,Potency,[6],inactive
same,Potency,[7],inactive
same,outcome,[5],inactive
Nc1nc(OCC2CCCCC2)c2[nH]cnc2n1,outcome,[2],inactive
C=C[C@@H]1CN2CC[C@@H]1C[C@H]2[C@H](O)c1ccnc2ccc(OC)cc12,outcome,[2],inactive
C/C(=N\O)c1ccc(OCC(=O)N2CCCCC2)cc1,Potency,[6],inactive
same,Potency,[7],inactive
same,outcome,[5],inactive
O=C(O)Cc1ccc2c(c1)C(=O)c1ccccc1CO2,Potency,[6],inactive
same,Potency,[7],inactive
same,outcome,[5],inactive
c1ccc2sc(SN3CCOCC3)nc2c1,Potency,[6],inactive
same,Potency,[7],inactive
same,outcome,[5],inactive
CC(C(=O)O)c1ccc(C(=O)c2ccccc2)s1 (stereo not drawn),Potency,[6],inactive
same,Potency,[7],inactive
same,outcome,[5],inactive
CC(C)Cc1ccc([C@H](C)C(=O)O)cc1,outcome,[2],inactive
N=C1N=C(N)c2cc3ccccc3cc21,Potency,[6],inactive
same,Potency,[7],inactive
same,outcome,[5],inactive
CC(C(=O)O)c1ccc(C(=O)c2cccs2)cc1 (stereo not drawn),Potency,[6],inactive
same,Potency,[7],inactive
same,outcome,[5],inactive
CCN(CC)CCCCNc1ncc2cc(-c3c(Cl)cccc3Cl)c(NC(=O)NC(C)(C)C)nc2n1,outcome,[2],inactive
COc1ccc(/C=C/c2nc(NCCCN(C)C)c3ccccc3n2)cc1,outcome,[2],inactive
O=C(NOCC1CC1)c1cc(Br)c(F)c(F)c1Nc1ccc(I)cc1Cl,outcome,[2],inactive
CCOC(=O)N1CCN(/[N+]([O-])=N/Oc2ccc([N+](=O)[O-])cc2[N+](=O)[O-])CC1,outcome,[2],inactive
same,Potency,[4],20.8 µM (active)
same,Potency,[3],inactive
COc1ccnc2c1CCCCC2S(=O)c1nc2ccccc2[nH]1 (stereo not drawn),Potency,[6],inactive
same,Potency,[7],inactive
same,outcome,[5],inactive
O=S(=O)(c1cccc2c(I)cccc12)N1CCCNCC1,outcome,[2],inactive
same,Potency,[4],inactive
same,Potency,[3],inactive
Cc1ccc(C(=O)c2ccc(CC(=O)O)n2C)cc1,Potency,[6],inactive
same,Potency,[7],inactive
Nc1c(CC(=O)O)cccc1C(=O)c1ccc(Br)cc1,Potency,[6],inactive
same,outcome,[5],inactive
Cc1nc2ccccc2n1Cc1ccc(Cl)cc1,Potency,[6],inactive
same,Potency,[7],inactive
same,outcome,[5],inactive
CNC(=O)c1c(I)c(NC(=O)CCCCC(=O)Nc2c(I)c(C(=O)O)c(I)c(C(=O)NC)c2I)c(I)c(C(=O)O)c1I,Potency,[6],inactive
same,Potency,[7],inactive
same,outcome,[5],inactive
COC(=O)C1=C(C)NC(C)=C(C(=O)OC)C1c1cccc(NC(=O)NCCCN2CCC(c3cccc(OC)c3)CC2)c1,outcome,[2],inactive
C#C[C@]1(O)CC[C@H]2[C@@H]3CCC4=Cc5oncc5CC4(C)[C@H]3CCC21C (stereo partly drawn),outcome,[2],inactive
CCCCCCCCCCCCCCCCCC(=O)O,Potency,[6],inactive
same,Potency,[7],inactive
same,outcome,[5],inactive
N=C(N)N,Potency,[6],inactive
same,Potency,[7],inactive
same,outcome,[5],inactive
COc1cccc2c1C(=O)c1c(O)c3c(c(O)c1C2=O)C[C@@](O)(C(=O)CO)C[C@@H]3O[C@H]1C[C@H](N)[C@H](O[C@@H]2CCCCO2)[C@H](C)O1,Potency,[6],inactive
same,Potency,[7],inactive
same,outcome,[5],inactive
CCCCCCOc1ccccc1C(N)=O,Potency,[6],inactive
same,Potency,[7],inactive
same,outcome,[5],inactive
O=C(O)Cc1cccc(-c2cc(CCCCCCc3ccc(O[C@H]4O[C@H](CO)[C@@H](O)[C@H](O)[C@@H]4O)c(-c4cccc(CC(=O)O)c4)c3)ccc2O[C@H]2O[C@H](CO)[C@@H](O)[C@H](O)[C@@H]2O)c1,"activity change, negative = inhibition",[6],-3.38% [at 0.727 µM]
same,"activity change, negative = inhibition",[7],-6.57% [at 0.505 µM]
same,"activity change, negative = inhibition",[5],-0.323% [at 0.575 µM]
c1ccc2sc(SSc3nc4ccccc4s3)nc2c1,Potency,[6],inactive
same,Potency,[7],inactive
same,outcome,[5],inactive
O=C(O)[C@H](CC(=O)N1C[C@H]2CCCC[C@H]2C1)Cc1ccccc1,Potency,[4],inactive
[O-][n+]1ccccc1SSc1cccc[n+]1[O-],Potency,[7],inactive
O=C1NC(=O)/C(=C/c2ccc(-c3ccc(F)cc3O)o2)S1,outcome,[2],inactive
same,Potency,[4],inactive
same,Potency,[3],inactive
COC(=O)C1=C(C)NC(C)=C(C(=O)OCC(C)C)C1c1ccccc1[N+](=O)[O-] (stereo not drawn),Potency,[7],inactive
same,outcome,[5],inactive
O=C(Nc1ccccc1)c1cc([N+](=O)[O-])ccc1Cl,outcome,[2],inactive
same,Potency,[3],inactive
O=C1NC(=O)/C(=C/c2ccc3nccnc3c2)S1,outcome,[2],inactive
same,Potency,[4],inactive
same,Potency,[3],inactive
